The list is not random: actives were taken first. Their share in the collection is about 27%.
CYP2C9 activ: activators of human CYP2C9 | P11712 | recombinant CYP2C9, luciferin-H conversion, luminescence; active compounds read high; factor 1 = untreated enzyme, 0 = blocked | activation factor at 5 µM | actives 1.4% (n = 96,000) | AID 1024;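 active = activation factor of 2 or more for CYP2C9 at a 5 µM dose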;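 also: 0 = sulfaphenazole-blocked wells and 1 = vehicle-only wells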
CYP2C9 inhib: inhibitors of human CYP2C9. CYP2C9 Supersomes, luciferin-H conversion, luminescence. actives 20% (n = 96,000). P11712. inhibition, % at 5 µM;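 active = blocking of liver enzyme CYP2C9 beyond about 50% at 5 µM, limit read from the data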
sEH act: activators of human soluble epoxide hydrolase | P34913 | actives 0.04% (n = 91,000) | AID 717 | activation, % at 2 µM | purified human sEH enzymatic activity, activator screen; in the data active = activation above about 37%
sEH inhibitor: blocks human soluble epoxide hydrolase activity. P34913. recombinant human sEH enzymatic activity assay. inhibition, % at 2 µM. actives 0.34% (n = 91,000); in the data active = inhibition above about 80%
CYP2C19 inh: human CYP2C19 inhibition | actives 21% (n = 96,000) | P33261 | AID 778 | CYP2C19 Supersomes, luciferin-H EGE luminescence, 30 min | inhibition, % at 5 µM;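 active = CYP2C19 inhibition above a set limit at 5 µM in the primary screen, cut at about 50% in these data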;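 also: plate controls were negative control wells for no effect and 2.5 mM tranylcypromine positive control for full effect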
Target sequence (P33261 whole entry, looked up): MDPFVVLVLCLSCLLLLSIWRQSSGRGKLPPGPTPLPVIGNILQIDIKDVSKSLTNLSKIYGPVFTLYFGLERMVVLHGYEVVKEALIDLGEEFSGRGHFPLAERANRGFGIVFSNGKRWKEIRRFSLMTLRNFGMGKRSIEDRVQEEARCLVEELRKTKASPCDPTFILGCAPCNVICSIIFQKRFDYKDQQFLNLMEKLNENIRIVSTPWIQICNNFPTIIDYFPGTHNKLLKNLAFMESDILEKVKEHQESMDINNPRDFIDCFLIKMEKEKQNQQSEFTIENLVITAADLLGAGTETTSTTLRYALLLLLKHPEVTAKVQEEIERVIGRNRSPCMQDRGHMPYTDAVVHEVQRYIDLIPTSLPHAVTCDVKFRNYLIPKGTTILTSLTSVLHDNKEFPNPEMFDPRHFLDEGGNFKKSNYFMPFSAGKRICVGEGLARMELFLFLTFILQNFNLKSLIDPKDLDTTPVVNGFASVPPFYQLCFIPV
CYP2C19 act: increases human CYP2C19 enzyme activity; AID 1025; 96,000 tested, under 10 active; recombinant CYP2C19, luciferin-H EGE luminescence; active compounds read high; 0 = fully inhibited enzyme, 1 = untreated enzyme; activation factor at 5 µM;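 active = activation factor of at least 2 at 5 µM in the primary screen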;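 also: 0 = wells with 2.5 mM tranylcypromine and 1 = vehicle-only wells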
The depositor's hits bear a star; · = not tested or not shown.

SMILES | CYP2C9 activ | CYP2C9 inhib | sEH act | sEH inhibitor | CYP2C19 inh | CYP2C19 act
Cc1cccc(NC(=O)CCNS(=O)(=O)c2cccc3nsnc23)c1 | 0.8 | 18 | · | · | 67* | 0.3
Cc1cccc2nc(=S)n(C(=O)c3ccco3)n12 | 0.2 | 76* | 17 | -19 | 73* | 0.3
Cc1ccc(N(C)S(=O)(=O)c2ccc(C)cc2)cc1 | 0.5 | 51* | -5 | 4 | 90* | 0.1
CC1(C)Cc2nc3sc4c(SCC(=O)NCc5ccco5)ncnc4c3cc2CO1 | 0.4 | 64* | -13 | 16 | 46 | 0.5
CCCOc1ccc2[nH]cc(C(=O)O)c(=O)c2c1 | 1 | -1 | 12 | -11 | 14 | 0.9
O=C1Nc2cc3c(cc2Sc2ccccc21)OCCO3 | 1.1 | -6 | 8 | -7 | 26 | 0.7
COc1ccc(-c2noc(CCC(=O)NC3CCCCC3)n2)cc1OC | 0.2 | 79* | -17 | 19 | 87* | 0.1
O=C(c1ccco1)N1CCN(C(=O)c2nn3cccnc3c2Cl)CC1 | 1.1 | -5 | -6 | 5 | -5 | 1.1
CCOC(=O)Cc1csc(NC(=O)c2sc3nc4c(C)cc(C)cc4cc3c2N)n1 | 0.4 | 59* | 3 | -3 | 28 | 0.7
CCCCN(CCCC)S(=O)(=O)c1ccc(N2CCCC2=O)c([N+](=O)[O-])c1 | · | · | -1 | -2 | · | ·
COc1ccc(OC)c(N=c2oc3c(OC)cccc3cc2C(=O)NCc2ccco2)c1 | 0.5 | 50* | · | · | 45 | 0.6
CCOc1ccc(Cn2c(C)nc([N+](=O)[O-])c2SCC(O)CCl)cc1[N+](=O)[O-] (stereo not given) | 0.4 | 61* | 4 | -2 | 76* | 0.2
CCN(CCNS(=O)(=O)c1ccc2c(c1)oc(=O)n2C)c1ccccc1 | 1.9 | -86 | · | · | 65* | 0.3
CC(=O)c1c(COC(=O)c2cccnc2)nc2ccccc2[n+]1[O-] | 0.9 | 5 | -4 | 4 | 48 | 0.5
Cc1ccc(NC(=O)COc2ccc(Br)cc2CO)cc1 | 0.4 | 56* | 4 | -4 | 74* | 0.3
CCn1c(=O)cc(SCC(=O)Nc2cccnc2)c2ccccc21 | 2.4* | -144 | 0 | -2 | -13 | 1.1
O=C(NCc1ccccc1)c1ccc(/C=N/O)nc1 | 1.1 | -15 | · | · | 63* | 0.4
CCN1CC=C2C(C#N)=C(N)C(C#N)(C#N)[C@H](c3cccc(OC)c3OC)[C@H]2C1 | 0.9 | 14 | 2 | 1 | 44 | 0.6
Cc1ccc(OCCCOc2cccc3cccnc23)cc1C | 2.8* | -183 | 2 | -3 | 72* | 0.3
C=CCn1c(NC(=O)c2ccc(C)cc2)c(C#N)sc1=N | 1.1 | -9 | -5 | 2 | -2 | 1
COc1cc(OC)c(C2C(C#N)=C(N)OC3=C2C(=O)CC(C)(C)C3)cc1OC (stereo not given) | 0.8 | 25 | -11 | 13 | 21 | 0.8
CN(C)CCC(=O)c1ccc2c(c1)OCO2 | 1 | 2 | 9 | -11 | 9 | 0.9
O=C(CCCSc1nc2ccccc2[nH]1)Nc1nnc(-c2ccccc2)o1 | 0.5 | 52* | 4 | -2 | 42 | 0.6
CCOC(=O)c1nn(-c2ccccc2F)c(-c2ccccc2)c1C(=O)c1ccccc1 | 0.6 | 36 | -2 | -1 | 27 | 0.7
Cc1cc(NC(=O)CSc2nc(C3CC3)nc3sc(C)c(C)c23)no1 | 0.4 | 63* | 6 | -4 | 41 | 0.6
SMILES | CYP2C9 activ | CYP2C9 inhib | sEH act | sEH inhibitor | CYP2C19 inh | CYP2C19 act
Cc1ccc(-c2[nH]c(=O)n3ccncc23)s1 | · | · | -9 | 10 | · | ·
Cc1c(CCO)c(=O)[nH]n1C(=O)c1ccc(F)cc1 | 0.3 | 74* | 4 | -4 | 28 | 0.7
OCCSc1nc(-c2cccnc2)nc2ccccc12 | 0.1 | 90* | 7 | -3 | 63* | 0.4
CC(=O)NCCn1c(SCc2cc(F)ccc2F)nc2ccccc2c1=O | 0 | 99* | -5 | 4 | 76* | 0.2
CCN1CCCC1CNC(=O)c1ccc(CS(=O)(=O)c2ccccc2C)o1 (stereo not given) | 1.1 | -14 | · | · | -12 | 1.1
CCOC(=O)c1c(=O)n(O)c2ccc(OC)cc2[n+]1[O-] | 1 | -4 | 3 | -3 | -1 | 1
COc1ccc(NCc2nnc(SCC(=O)Nc3ccccc3OC)o2)cc1 | 1.1 | -10 | -2 | 3 | 21 | 0.8

Screening data: PubChem, several laboratories
